Laboratory results as given in PubChem BioAssay AID1159580 (chemical genetic matrix, 2015).
In all, about 5,500 compounds went through this assay and about 2,000 (36%) were called active. Roughly 18% stayed inconclusive and do not appear here. Rule as the data show it: active = normalized growth mostly below about 0.91 (no sharp cut-off); inconclusive = no clear call, values can overlap the other calls; inactive = mostly above about 0.92. This is one part of the list.

Assay: chemical genetic growth profiling, strain panel (AID 1159580);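 also: tested at 20 µM; growth read once vehicle control cultures reached saturation at 30 °C; 1 = growth at the plate median or of vehicle wells; lower values mean less growth of the strain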
Details: S. cerevisiae deletion strains, growth OD
[1] = locus YAL040C, strain CLN3, stronger effect = lower value
[2] = locus YCL061C, strain MRC1 (second series), stronger effect = lower value
[3] = locus YDR363W, strain ESC2, stronger effect = lower value
[4] = locus YER002W, strain NOP16, stronger effect = lower value
[5] = locus YNL175C, strain NOP13, stronger effect = lower value
[6] = locus YNL197C, strain WHI3, stronger effect = lower value
[7] = locus YNL224C, strain SQS1, stronger effect = lower value
[8] = locus YOR083W, strain WHI5 (second series), stronger effect = lower value

Measured: normalized growth

C[N+]1(C)CCN(c2ccccc2)CC1
inactive: [2] 1 | [3] 1.04 | [4] 0.961 | locus YGR078C, strain PAC10, stronger effect = lower value 1 | locus YNL128W, strain TEP1, stronger effect = lower value 0.997 | [5] 0.974 | [6] 0.958 | [7] 1 | [8] 0.979 | locus YPL241C, strain CIN2, stronger effect = lower value 1
active: [1] 0.873

C[N+]1(C)CCC(OC(=O)C(c2ccccc2)c2ccccc2)CC1
inactive: [1] 1.08 | [2] 0.992 | [3] 0.956 | [4] 0.999 | locus YMR263W, strain SAP30, stronger effect = lower value 0.987 | locus YMR307W, strain GAS1, stronger effect = lower value 0.988 | locus YNL153C, strain GIM3, stronger effect = lower value 1.01 | [5] 1.01 | [6] 1.03 | [7] 1.01 | locus YNL322C, strain KRE1, stronger effect = lower value 0.915 | [8] 1.02
